Source: PubChem BioAssay (Tox21)
Records with an inconclusive call do not appear. Unmarked numbers belong to inactive results. Calls of active or inactive are those of the source. Calls come from the whole dose curve; as a rule, active = well fitted activation curve with a large enough effect in the signal ratio in the repeat runs (not every such curve was filed as active); inconclusive = weak or mixed curves, or effect the other way; inactive = flat fitted curve, though single readings scatter; the % refers to the signal ratio.

molecular target: Bile acid receptor (Homo sapiens) (UniProt Q96RI1); assay: qHTS assay to identify small molecule agonists of the farnesoid-X-receptor (FXR) signaling pathway (AID 743220); conditions: HEK293T FXR-UAS-bla, beta-lactamase FRET ratio, 16 h; series mostly up to 62.6 µM; activation: at the top concentration
Description: National Center for Advancing Translational Sciences [NCATS]
NIH Chemical Genomics Center [NCGC]
U.S. Environmental Protection Agency [EPA]
National Institutes of Environmental Health Sciences [NIEHS]
National Toxicology Program [NTP]
U.S. Food and Drug Administration [FDA]
The farnesoid-X-receptor (FXR), a nuclear hormone receptor, is highly expressed in liver, intestine, kidney and adrenal cortex. Natural ligands of FXR are the bile acids (Cholic acid, Chenodeoxy cholic acid etc). FXR is an important regulator of diverse metabolic pathways, including the bile acid homeostasis, lipid and glucose metabolisms. FXR regulates the expression of target genes by binding either as a monomer or as a heterodimer with the retinoid X receptor (RXR). Numerous studies have reported that FXR exerts protective function during cholestasis, diabetes, liver regeneration, and cancer. To identify compounds that activate FXR signaling, GeneBLAzer FXR-UAS-bla HEK 293T cell line (Invitrogen, Carlsbad, CA) containing a beta-lactamase reporter gene under the control of a UAS response element was used to screen the Tox21 10K compound library.
Tox21 Assay Protocol Summary:
FXR-bla cells were dispensed at 5000 cells/5uL/well in 1536-well black wall/clear bottom plates using a Multidrop Combi (Thermo Fisher Scientific, Waltham, MA) dispenser. After the assay plates were incubated at 37C and 5% CO2 for 5 h, 23 nL of compounds dissolved in DMSO, positive controls or DMSO only was transferred to the assay plate by a Pintool station (Kalypsys, San Diego, CA). The assay plates were incubated at 37C for 16 h. After 1 uL of LiveBLAzerTM B/G FRET substrate was added using a Bioraptr Flying Reagent Dispenser (FRD) workstation (Beckman Coulter, Indianapolis, IN), the plates were incubated at room temperature for 2 h, and fluorescence intensity was measured by an Envision plate reader (PerkinElmer, Shelton, CT).
% is set by controls: 0 for no effect and ±100 for the full control effect.

Sequence of Bile acid receptor (Homo sapiens) (Q96RI1 whole entry, looked up): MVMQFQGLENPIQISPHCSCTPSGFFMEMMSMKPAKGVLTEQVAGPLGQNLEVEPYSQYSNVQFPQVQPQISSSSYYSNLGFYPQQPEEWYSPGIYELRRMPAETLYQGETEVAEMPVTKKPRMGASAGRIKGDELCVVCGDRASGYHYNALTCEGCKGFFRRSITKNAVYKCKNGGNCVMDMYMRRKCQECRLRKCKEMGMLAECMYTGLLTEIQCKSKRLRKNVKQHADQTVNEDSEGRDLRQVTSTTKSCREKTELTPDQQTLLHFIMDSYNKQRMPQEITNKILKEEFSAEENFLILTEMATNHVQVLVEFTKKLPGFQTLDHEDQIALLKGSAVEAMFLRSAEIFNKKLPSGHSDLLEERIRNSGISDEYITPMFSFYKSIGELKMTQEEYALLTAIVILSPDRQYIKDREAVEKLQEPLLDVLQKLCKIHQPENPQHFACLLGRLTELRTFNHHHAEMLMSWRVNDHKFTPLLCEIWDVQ

Question: For `COc1cc2ncnc(Nc3ccc(F)c(Cl)c3)c2cc1OCCCN1CCOCC1`, which “activation” value is on record?
Answer: The value was -5.16%.

Question: For `CC1CC(=O)NN=C1c1ccc(NCC(C)(C)NCC(O)COc2cc(Cl)ccc2C#N)cc1` (stereo not given), which “activation” value is on record?
Answer: The value was 0.776%.

Question: How did the “activation” value turn out when `CCCC(=O)O[C@]1(C(=O)COC(=O)CC)CC[C@H]2[C@@H]3CCC4=CC(=O)CC[C@]4(C)[C@H]3[C@@H](O)C[C@@]21C` was run?
Answer: Its value is 0.0229% [at 29.1 µM].

Question: How did the “activation” value turn out when `CCOC(=O)C(C)Oc1ccc(Oc2nc3ccc(Cl)cc3o2)cc1` (stereo not given) was run?
Answer: Its value is 3.17%.

Question: `CC(C)(C)C(=O)O` was tested. Which “activation” value did it give?
Answer: Its value is -0.316% [at 81.1 µM].

Question: How did the “activation” value turn out when `CCOCCn1c(C2CCN(CCc3ccc(C(C)(C)C(=O)O)cc3)CC2)nc2ccccc21` was run?
Answer: Its value is -1.01%.

Question: Which “activation” value does the source give for `c1ccc(COCc2ccccc2)cc1` here?
Answer: The value was -0.816% [at 81.1 µM].

Question: How did the “activation” value turn out when `CCc1c2c(nc3ccc(OC(=O)N4CCC(N5CCCCC5)CC4)cc13)-c1cc3c(c(=O)n1C2)COC(=O)[C@]3(O)CC` was run?
Answer: The value was 0.147%.

Question: With `COc1ccc([C@@H]2Sc3ccccc3NC(=O)[C@@H]2O)cc1` as the compound, how does the “activation” value read?
Answer: The value was 0.669%.

Question: How did the “activation” value turn out when `O=C(Nc1ccc([N+](=O)[O-])cc1)Nc1ccc([N+](=O)[O-])cc1` was run?
Answer: The value was -4.09%.

Question: With `CC(COc1ccc(C(C)(C)C)cc1)OS(=O)OCCCl` (stereo not given) as the compound, how does the “activation” value read?
Answer: Its value is -0.494% [at 81.1 µM].

Question: `NC(=O)N(O)[C@@H]1C=C[C@H](Oc2cccc(Oc3ccc(F)cc3)c2)C1` was tested. Which “activation” value did it give?
Answer: Its value is 2.3%.

Question: Which “activation” value does the source give for `Nc1c(I)cc(I)c(C(=O)N(CCC(=O)O)c2ccccc2)c1I` here?
Answer: The value was 3.13%.

Question: For `N#C[C@@H]1C[C@@H]2C[C@@H]2N1C(=O)[C@@H](N)C12CC3CC(CC(O)(C3)C1)C2`, which “activation” value is on record?
Answer: Its value is -1.69%.

Question: How did the “activation” value turn out when `CO/N=C1\CN(c2nc3c(cc2F)c(=O)c(C(=O)O)cn3C2CC2)CC1CN` (stereo not given) was run?
Answer: Its value is 4.14%.

Question: How did the “activation” value turn out when `CCC(=O)OC/C=C/c1ccccc1` was run?
Answer: The value was -0.334%.

Question: For `COC(=O)CC(=O)C(C)(C)C`, which “activation” value is on record?
Answer: Its value is -2.97%.

Question: With `O=C(O)c1cccc(O)c1` as the compound, how does the “activation” value read?
Answer: The value was 3.45% [at 81.1 µM].

Question: `Cc1cc(O)c(C(C)C)cc1Cl` was tested. Which Potency did it give?
Answer: The Potency was “inactive”.

Question: Which “activation” value does the source give for `COC(=O)c1cc(Cl)ccc1NS(=O)(=O)C(F)(F)F` here?
Answer: Its value is -0.643%.

Question: How did the “activation” value turn out when `Cc1nc2ccccn2c(=O)c1CCN1CCC(C(=O)c2ccc(F)cc2)CC1` was run?
Answer: Its value is 1.56%.

Question: How did the “activation” value turn out when `NCC1CCCC(CN)C1` (stereo not given) was run?
Answer: Its value is -4.12%.

Question: Which “activation” value does the source give for `Fc1ccccc1[C@@H](F)COC1CCC(Nc2ncnc3[nH]ncc23)CC1` (stereo not given in full) here?
Answer: Its value is 1.88%.

Question: Which “activation” value does the source give for `CC(=O)N(c1onc(C)c1C)S(=O)(=O)c1ccc(N)cc1` here?
Answer: The value was -0.163%.

Question: How did the “activation” value turn out when `CC1=CC(=O)CC(C)(C)C1(O)/C=C/C(C)=C\C(=O)O` (stereo not given) was run?
Answer: The value was -0.582%.

Question: Which “activation” value does the source give for `NC(=O)Cn1c(=O)cc(CCN2CCN(c3nccc4sccc34)CC2)c2ccc(F)cc21` here?
Answer: The value was -3.11%.

Question: How did the “activation” value turn out when `CCCCCCCCCCCC[N+](C)(C)CC(=O)[O-]` was run?
Answer: Its value is 0.0973%.

Question: For `CC(C)(CCl)c1ccccc1`, which “activation” value is on record?
Answer: Its value is -4.31%.

Question: With `C(=C\c1ccccc1)/CN1CCN(C(c2ccccc2)c2ccccc2)CC1` as the compound, how does the “activation” value read?
Answer: Its value is -0.0123%.

Question: `CCCCCCCCCOC(C)=O` was tested. Which “activation” value did it give?
Answer: Its value is 1.1%.

Question: For `CO[Si](C)(OC)OC`, which “activation” value is on record?
Answer: Its value is 2.26%.

Question: For `O=C(CCCN1CCN(c2ccc(F)cc2)CC1)NC1c2ccccc2CSc2ccccc21` (stereo not given), which “activation” value is on record?
Answer: The value was -3.83%.

Question: How did the “activation” value turn out when `CN(C(=O)C(Cl)Cl)c1ccc(OC(=O)c2ccco2)cc1` was run?
Answer: Its value is -0.119%.

Question: Which “activation” value does the source give for `Nc1ccc(S(=O)(=O)O)cc1` here?
Answer: Its value is 0.421% [at 81.1 µM].

Question: For `CC(C)c1nnc2ccc(-c3ocnc3-c3cc(F)ccc3F)cn12`, which “activation” value is on record?
Answer: Its value is -5.24%.

Question: With `C=CCNc1nc(NCC=C)nc(N2CCN(C(c3ccc(F)cc3)c3ccc(F)cc3)CC2)n1` as the compound, how does the “activation” value read?
Answer: Its value is 5.89%.

Question: For `Cc1cc2nc3ccc(=[N+](C)C)cc-3sc2cc1N`, which “activation” value is on record?
Answer: The value was 8.56%.

Question: How did the “activation” value turn out when `O=C1NCCN1` was run?
Answer: The value was -0.68%.

Question: `Nc1ccc(C(=O)OCCCOC(=O)c2ccc(N)cc2)cc1` was tested. Which “activation” value did it give?
Answer: Its value is -5.09%.

Question: Which “activation” value does the source give for `CCCOC(=O)c1ccc(C(=O)OCCC)nc1` here?
Answer: Its value is -4.33%.
